Screens: PubChem, several laboratories
Compounds with a hit are over-represented: about 2.5% of the library has one in this group of screens.
TMEM16A inh: mouse TMEM16A channel inhibition, primary screen. Q8BHY3. 310,000 compounds, 1.2% hits. AID 588511. normalized B-score (activity score, 25-100; higher = stronger inhibition) at 10 µM. HEK293 TMEM16A/YFP iodide influx fluorescence, ionomycin;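 active = ratio plate-corrected score three or more library SD toward inhibition, starting fluorescence score within five deviations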;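 also: score derived from kinetic fluorescence span divided by baseline fluorescence per well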
Target sequence (Q8BHY3 whole entry, looked up): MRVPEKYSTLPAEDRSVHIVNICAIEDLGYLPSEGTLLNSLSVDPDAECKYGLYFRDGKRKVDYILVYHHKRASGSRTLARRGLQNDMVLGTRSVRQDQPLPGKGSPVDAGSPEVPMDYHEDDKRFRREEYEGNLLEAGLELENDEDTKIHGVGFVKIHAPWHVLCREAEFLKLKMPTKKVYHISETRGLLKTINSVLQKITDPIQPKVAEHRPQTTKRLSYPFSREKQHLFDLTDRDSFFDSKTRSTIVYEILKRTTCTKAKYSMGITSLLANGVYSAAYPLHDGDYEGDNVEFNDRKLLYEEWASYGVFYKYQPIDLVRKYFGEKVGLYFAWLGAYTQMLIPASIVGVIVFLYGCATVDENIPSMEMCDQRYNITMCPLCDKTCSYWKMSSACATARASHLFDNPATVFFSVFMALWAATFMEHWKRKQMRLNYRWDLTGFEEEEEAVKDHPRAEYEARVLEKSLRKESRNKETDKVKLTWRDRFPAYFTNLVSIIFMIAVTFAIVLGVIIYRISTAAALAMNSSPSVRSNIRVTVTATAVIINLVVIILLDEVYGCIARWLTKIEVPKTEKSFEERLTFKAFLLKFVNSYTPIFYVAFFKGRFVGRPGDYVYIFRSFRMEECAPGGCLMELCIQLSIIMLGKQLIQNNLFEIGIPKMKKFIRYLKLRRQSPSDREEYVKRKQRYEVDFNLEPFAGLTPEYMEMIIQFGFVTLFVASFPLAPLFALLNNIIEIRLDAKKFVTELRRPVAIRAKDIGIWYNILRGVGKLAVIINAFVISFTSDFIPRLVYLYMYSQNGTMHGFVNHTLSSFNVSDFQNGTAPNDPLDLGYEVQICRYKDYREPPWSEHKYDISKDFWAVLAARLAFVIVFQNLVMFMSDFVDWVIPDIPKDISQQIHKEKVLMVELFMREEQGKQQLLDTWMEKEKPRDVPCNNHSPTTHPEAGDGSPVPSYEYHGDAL
aSyn 5UTR inh: MLPCN primary screen, SNCA 5' untranslated region; AID 1813; 300,000 compounds, 0.82% hits; alpha-synuclein 5'UTR reporter, inhibitor activity; inhibition, % (tested at 7.5 µM); in the data active = inhibition above about 60%;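 also: H4 neuroglioblastoma cells stably carrying SNCA 5'UTR luciferase fusion; 0% = DMSO wells and 100% = positive control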
TMEM16A act: activators or potentiators of mouse TMEM16A chloride channel; Q8BHY3; HEK293 TMEM16A/YFP-H148Q/I152L, iodide quench fluorescence; stronger effect = lower value; B-score at 10 µM; 340,000 compounds, 0.3% hits; AID 623877;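 active = fluorescence-ratio B-score plate-corrected deviation score at least 3 library SD below zero, with starting fluorescence score within 5 deviations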;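 also: channel opened by trigger with iodide after compound preincubation; score built on the fluorescence ratio of max minus min over baseline; more negative score means more quench and so TMEM16A activation or potentiation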
KLF5 inhibitor: kruppel-like factor 5 inhibition; DLD-1 KLF5 promoter-luciferase reporter, luminescence; inhibition, % at 5 µM; 290,000 compounds, 0.23% hits; AID 1700;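 active = inhibition above a per-plate limit of that plate's mean compound inhibition plus 3 SD, cut at about 60% in these data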;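 also: 0% = DMSO wells and 100% = LY294002 at 200 µM; higher means less KLF5 promoter-driven luciferase light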
697 NFkB inh: inhibitors of the PMA/ionomycin-induced NF-kB reporter in 697 B cells | 330,000 compounds, 0.33% hits | 697 B-cell NF-kB luciferase reporter, 16 h | inhibition, % at 4 µM | AID 435022; in the data active = inhibition above about 35%
Jurkat NFkB inh: inhibitors of the PMA/ionomycin-induced NF-kB reporter in Jurkat cells; PMA/ionomycin-induced NF-kB luciferase reporter, luminescence; inhibition, % at 4 µM; 330,000 compounds, 0.53% hits; in the data active = inhibition above about 50%
Jurkat NFkB conf: lowers PMA/ionomycin-induced NF-kB signal in Jurkat cells. shares compounds with Jurkat NFkB inh. Jurkat NF-kB luciferase, 16 h. inhibition, % at 4 µM. 2,700 compounds, 27% hits. AID 435020;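 active = inhibition reaching about 45% at 4 µM in either replicate, limit read from the data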;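 also: plate controls were PMA/ionomycin stimulated DMSO wells for no effect and unstimulated DMSO wells for full effect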
697 NFkB conf: lowers PMA/ionomycin-induced NF-kB signal in 697 B cells | shares compounds with 697 NFkB inh | AID 449746 | 697 B-cell NF-kB luciferase, 16 h | inhibition, % at 4 µM | 2,000 compounds, 35% hits; in the data active = inhibition mostly above about 28%, no sharp cut-off; inactive = mostly below about 22%
An asterisk follows results filed as active; i = inactive; nt = no result shown.

SMILES | TMEM16A inh | aSyn 5UTR inh | TMEM16A act | KLF5 inhibitor | 697 NFkB inh | Jurkat NFkB inh | Jurkat NFkB conf | 697 NFkB conf
O=C(CCl)N1CCCC1c1ccc2c(c1)OCCO2 (configuration not stated) | i | -152 | i | 20 | 52* | 85* | 78* | 67*
Cc1cccc(OCC(=O)Nc2nc3ccc([N+](=O)[O-])cc3s2)c1C | i | -9 | i | -1 | -29 | 2 | nt | nt
ClC1=C(Cl)C(Cl)=C(Cl)C1=C/C=C/c1ccccc1 | i | 113* | i | -15 | -275 | 55* | -14 | -26
COc1cc(OC)cc(C(=O)NC2CCN(CCCOc3ccccc3)CC2)c1 | i | 12 | i | -43 | -2 | 9 | nt | nt
CC(=O)NC12CC3CC(C1)CC(C(=O)OCC(=O)c1ccc4c(c1)OCCO4)(C3)C2 | i | -134 | i | -132 | -8 | -164 | -81 | nt
CC(C)(C)C(=O)/C(=C\c1ccc([N+](=O)[O-])cc1)n1cncn1 | i | -277 | nt | 45 | 44* | 76* | 57* | 50*
COc1cc([N+](=O)[O-])ccc1N/C=C/C(=O)c1cccs1 | i | 21 | i | -161 | -267 | -188 | -72 | -169
CCN1/C(=C/C(C)=C/c2sc3ccccc3[n+]2CC)Sc2ccccc21 | i | 100* | i | -19 | 49* | 93* | 78* | 7
CCN=c1scc(-c2ccccc2)n1/N=C/c1ccccn1 | i | 26 | i | -90 | i | -199 | -116 | i
CCOC(=O)[C@@H](C)N(C(=O)OC(C)(C)C)S(=O)(=O)N(Cc1ccccc1)[C@H](C(=O)OC)C(C)C | nt | nt | i | nt | nt | nt | nt | nt
CC(C)(C)c1ccc(C(=O)N2CCCCCC2=O)cc1 | i | 91* | i | 47 | 71* | 54* | 67* | 66*
CCCCCOc1ccc(C(=O)CCC(=O)NNC(=O)c2ccncc2)cc1 | nt | nt | i | nt | -13 | -1 | nt | nt
c1ccc(-c2csc(Nc3ccc4c(c3)OCCO4)n2)cc1 | i | -50 | i | -127 | i | -223 | -82 | -218
Cc1cc(NCCCCCCCNc2cc(C)nc3cc([N+](=O)[O-])ccc23)c2ccc([N+](=O)[O-])cc2n1 | nt | nt | i | nt | nt | nt | nt | nt
CC1CCc2c(sc(NC(=O)CSc3ncn[nH]3)c2C#N)C1 (configuration not stated) | i | 91* | i | 39 | 58* | 61* | 61* | 52*
Cc1ccc(C)c(CN2C(=O)c3ccccc3S(=O)c3ccc(C(=O)N4CCN(c5ccccn5)CC4)cc32)c1 (configuration not stated) | i | -17 | i | 33 | i | -37 | nt | i
Cc1cc(/C=C2\Sc3ccccc3N2C)cc(C)[n+]1CC1CCCO1 (configuration not stated) | nt | nt | i | -5 | 36* | 97* | 41 | 0
COc1ccc(CNC(=O)CSc2nc(SC)ns2)cc1 | i | 9 | i | -19 | 2 | 3 | nt | nt
COC(=O)CCn1nnc(-c2ccc(C(C)C)cc2)n1 | i | 119* | nt | 45 | 69* | 64* | 61* | 78*
NNc1nc(-c2ccccc2)nc2sc3c(c12)CCCC3 | i | -65 | i | -45 | -360 | -222 | -44 | -321
Fc1ccccc1CSc1nnc(-c2ccccc2)o1 | i | -152 | i | -138 | -150 | -156 | -65 | nt
CCOCC(=O)NC1CCc2cc(OC)c(OC)c(OC)c2-c2ccc(SC)c(=O)cc21 (configuration not stated) | nt | nt | i | nt | nt | nt | nt | nt
O=S(=O)(NCC1CCCO1)c1ccc(-c2ccc(S(=O)(=O)NCC3CCCO3)cc2)cc1 (configuration not stated) | i | -22 | i | 35 | 48* | 70* | 69* | 83*
CCOC(=O)c1cnc2c(ccc3ccccc32)c1N | i | -126 | i | -140 | -120 | -166 | -117 | nt
Cc1cccc(/C=N/Nc2cc(N3CCOCC3)nc(N3CCOCC3)n2)c1 | i | -19 | i | -16 | 58* | 66* | 9 | 7
SMILES | TMEM16A inh | aSyn 5UTR inh | TMEM16A act | KLF5 inhibitor | 697 NFkB inh | Jurkat NFkB inh | Jurkat NFkB conf | 697 NFkB conf
COc1ccc(C2CC(=O)Oc3cc(O)cc(O)c32)cc1 (configuration not stated) | i | -44 | i | nt | 15 | -3 | nt | nt
CCOc1ccc(CNCCc2ccc(S(N)(=O)=O)cc2)cc1 | i | 20 | i | -16 | 13 | -12 | nt | nt
O=C(Nc1ccc(SC(F)(F)F)cc1)c1ccccn1 | i | 11 | i | -146 | -263 | -180 | -129 | -346
CC(C)Cc1cc(C(C)(C)C)ccc1OC(=S)N(C)C | i | 4 | i | -28 | 40* | 51* | 60* | 33*
CSc1ccccc1NC(=O)CSc1nnc(Cc2ccccc2)o1 | i | -14 | i | 3 | 15 | 18 | nt | nt
Cc1cc(N2CCCCC2)n2ncc(-c3ccc(Cl)cc3)c2n1 | i | -181 | i | -13 | -309 | -189 | -80 | -214
N=c1c(C(=O)NC2CCCCC2)cc2c(=O)n3ccccc3nc2n1Cc1ccccc1 | i | 25 | i | 15 | 27 | 38 | nt | nt
Cc1ccc(S(=O)(=O)NCCC(=O)N2CCCC(C)C2)cc1 (configuration not stated) | i | -2 | i | nt | -16 | 10 | nt | nt
COC(=O)C1CCN(C(=O)c2oc3c(Cl)cc(C)cc3c2C)CC1 | i | -74 | i | -211 | -265 | -99 | nt | -282
COc1c2c(cc3oc(=O)c4c5ccc(O)cc5oc4c13)OC(C)(C)CC2 | i | -199 | i | nt | -347 | -376 | -124 | -377
C=CCNc1nc(-c2ccc3c(c2)OCCO3)cs1 | i | -134 | i | -100 | -181 | -152 | -8 | nt
CCOc1ccc2nc(N3CCCCCC3)sc2c1 | i | -36 | i | -130 | -236 | -234 | -148 | nt
N=C1C(c2nc3ccccc3s2)=C(O)CN1C1CCCCC1 | i | -48 | i | -8 | -271 | -124 | nt | -88
Cc1cc(C)nc(Nc2nc(-c3ccccc3)cs2)n1 | i | 22 | i | 57 | -466 | -200 | -122 | -349
O=C(/C=C/Nc1ccc(F)c(Cl)c1)c1ccccc1 | i | -211 | i | -120 | -165 | -177 | -29 | nt
Cc1cc(-c2ccccc2)n2ncc(-c3ccccc3)c2n1 | i | 40 | i | -213 | i | -202 | -91 | i
COc1cc(/C=C(\C#N)C(=O)Nc2cccc(C(=O)O)c2)ccc1OCc1ccc(Cl)cc1 | i | -58 | i | -139 | -5 | -229 | -130 | nt
CN(C)c1ccc(/C=N/N=C/c2ccccc2O)cc1 | i | -171 | i | 17 | -256 | -161 | -30 | -50
COc1ccc2[nH]c(C(=O)N3CCC(CO)(Cc4cccc(C(F)(F)F)c4)CC3)c(C)c2c1 | i | 11 | i | -42 | -2 | 11 | nt | nt
